The target of experiment [1] is Thyrotropin receptor (Homo sapiens) (UniProt P16473). Briefly: qHTS assay to identify small molecule agonists of the thyroid stimulating hormone receptor (TSHR) signaling pathway (AID 1224843). Further: nearly all actives have a fitted effect of over 45% in size. The essentials: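 Agonist activity read as cAMP rise via d2/cryptate HTRF competition, 1 h room-temperature detection, in HEK293 cells expressing TSHR. Fifteen-point titrations, each run in triplicate, with a 30 min room-temperature incubation beforehand.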
Thyrotropin receptor (Homo sapiens), sequence (P16473 whole entry, looked up): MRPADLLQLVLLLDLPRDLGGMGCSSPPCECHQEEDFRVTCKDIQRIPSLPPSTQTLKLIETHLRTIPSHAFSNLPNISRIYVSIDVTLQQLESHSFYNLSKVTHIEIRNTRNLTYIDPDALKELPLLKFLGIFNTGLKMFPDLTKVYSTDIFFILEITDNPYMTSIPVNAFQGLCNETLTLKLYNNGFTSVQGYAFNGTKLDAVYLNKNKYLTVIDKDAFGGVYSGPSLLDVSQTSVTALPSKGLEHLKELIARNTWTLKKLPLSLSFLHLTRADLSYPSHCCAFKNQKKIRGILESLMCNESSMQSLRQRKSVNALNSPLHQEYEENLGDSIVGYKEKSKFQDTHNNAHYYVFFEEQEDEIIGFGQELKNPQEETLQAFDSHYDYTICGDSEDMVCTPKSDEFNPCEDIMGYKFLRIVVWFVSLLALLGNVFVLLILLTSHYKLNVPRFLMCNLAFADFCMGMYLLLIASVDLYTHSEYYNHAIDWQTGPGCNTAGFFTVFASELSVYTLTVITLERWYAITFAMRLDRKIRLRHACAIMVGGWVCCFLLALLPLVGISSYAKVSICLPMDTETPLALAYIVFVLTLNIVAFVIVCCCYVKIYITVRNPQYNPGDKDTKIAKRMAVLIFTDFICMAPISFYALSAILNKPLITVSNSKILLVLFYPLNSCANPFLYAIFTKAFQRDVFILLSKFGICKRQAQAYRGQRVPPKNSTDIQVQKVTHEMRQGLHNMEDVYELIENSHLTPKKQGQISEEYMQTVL
For orientation: In qHTS, concentration-response curves come from the screen itself.

Experiment [2] in a line: qHTS assay to identify small molecule agonists of the hypoxia (HIF-1) signaling pathway - cell viability counter screen (AID 1224844). Further: nearly all actives have a fitted effect of over 50% in size. Further: potency means the concentration at half of the fitted maximal effect. The essentials: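 CellTiter-Glo luminescence read-out, 30 min RT, taken in the same wells as the beta-lactamase HRE reporter assay; HRE-bla ME-180 cells, 0.5% dialyzed FBS, 17 hr compound treatment at 37C, 5% CO2.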
Experiment [3] in a line: qHTS assay to identify small molecule agonists of H2AX (AID 1224845; active means well fitted activation curve with a large enough effect in the signal ratio in the repeat runs, not every such curve was filed as active; the % refers to the signal ratio). The essentials: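 Phospho-H2AX Ser139 measured by HTRF (ex 320 nm; em 665 and 620 nm) after 24 hr antibody incubation. Compounds, 15 concentrations, 0.76% DMSO, were applied to CHO-K1 cells for 3hr at 37C before lysis.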
The nature of experiment [4]: qHTS assay to identify small molecule agonists of H2AX - cell viability counter screen (AID 1224847).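 Further: wild-type CHO-K1 cells; top concentration of the series differs between compounds; nearly all actives have a fitted effect of over 30% in size.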 The essentials:
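CHO-K1 wt, 1000 cells/well, o/n 37C; cpds 15 conc, 3 h 37C, 0.76% DMSO; CellTiter-Glo, 30 min RT, luminescence.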

Experiment [5] can be described thus: qHTS RealTime-Glo MT Cell Viability Assay in HepG2 cells - 24 hour (AID 1224867; active means well fitted curve in the direction sought with a large enough effect in the repeat runs; an effect the other way counts as inactive or inconclusive; further: nearly all actives have a fitted effect of over 50% in size). The essentials:
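qHTS, HepG2, 600 cells/well, RealTime-Glo (NanoLuc + prosubstrate) added with cells; 5 h preincubation; DMSO compound addition; 37 C; luminescence at 0/8/16/24/32/40 h.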

Experiment [6] is described as follows: qHTS RealTime-Glo MT Cell Viability Assay in HEK293 cells - 32 hour (AID 1224868; active means well fitted curve in the direction sought with a large enough effect in the repeat runs; an effect the other way counts as inactive or inconclusive; further: top concentration of the series differs between compounds; nearly all actives have a fitted effect of over 50% in size). Put shortly:
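Assay medium contained NanoLuc luciferase plus cell-permeant prosubstrate, added with HEK293 cells at 600 cells/well. After 5 h at 37 C/5% CO2 compounds were added; plates stayed at 37 C for 40 h with serial luminescence reads.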

Experiment [7] in a line: qHTS assay to identify small molecule agonists of the hypoxia (HIF-1) signaling pathway (AID 1224846; active means well fitted activation curve with a large enough effect in the signal ratio in the repeat runs, not every such curve was filed as active; the % refers to the signal ratio). The essentials:
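Beta-lactamase FRET read-out (CCF4-AM substrate) from ME-180 cells carrying an HRE-driven bla reporter, after 17 hrs compound exposure at 37C/5% CO2. Cells were seeded at 2,000 per well in 0.5% dialyzed FBS medium and preincubated 5 hrs.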

Experiment [8] in a line: A CellTox Green Cytotoxicity Assay to monitor cytotoxicity in HEK293 cells - 0 hour (AID 1224869; active means well fitted curve in the direction sought with a large enough effect in the repeat runs; an effect the other way counts as inactive or inconclusive; further: nearly all actives have a fitted effect of over 50% in size). The essentials: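 Read-out: fluorescence of a cell-impermeant cyanine dye staining DNA of dead cells, proportional to cytotoxicity. HEK293, 600 cells/well with reagent, compound (23 nL DMSO) added after 5 h; reads at 0, 8, 16, 24, 32, 40 h.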
Experiment [9] in a line: qHTS assay to identify small molecule antagonists of the estrogen related receptor (ERR) signaling pathway from Tox21 library (AID 1224848; active means well fitted curve in the direction sought with a large enough effect in the repeat runs; an effect the other way counts as inactive or inconclusive; further: nearly all actives have a fitted effect of over 50% in size). The essentials:
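Luciferase luminescence (ONE-Glo, 30 min room temperature) was the read-out. Cells of the NTP-supplied ERR line, 2,000 per well, were given 6 h at 37 C before compound addition in DMSO and 18 h exposure at 37 C.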

Experiment [10] can be described thus: qHTS assay to identify small molecule agonists of the estrogen related receptor (ERR) signaling pathway from Tox21 library (AID 1224849). Further: nearly all actives have a fitted effect of over 15% in size. The conditions noted are these: ERR reporter cell line, ONE-Glo luciferase, 18 h; at 92.4 µM (top of the series) unless noted. Put shortly:
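Luminescence readout (ONE-Glo, 30 min RT) after 18 h compound exposure at 37 C of NTP-supplied ERR reporter cells; cells were plated 6 h before compound addition by pin tool.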

A number with no mark means an inactive call. Records with an inconclusive call do not appear. Activity calls are given as the source filed them. Unless noted, the call rests on the fitted dose curve.
On the % scale 0 is the no-effect control and ±100 the full control effect.

Regarding `NC(=O)c1ncn([C@@H]2O[C@H](CO)[C@@H](O)[C@H]2O)c1O`, the result in experiment [1], in experiment [3] and in experiment [5] was inactive. Also, the Potency result in experiment [2], in experiment [4] and in [6] was “inactive” in each case.
As for `Fc1ccccc1-c1ccccc1`, the outcome in experiment [1], in experiment [3], in experiment [7] and in experiment [5] was inactive. Moreover, the Potency entry in [2], in experiment [6] and in experiment [8] was “inactive” throughout.
Turning to `CCN1CCCC1CNC(=O)c1cc(S(N)(=O)=O)ccc1OC` (stereo unspecified), the compound was called inactive in experiment [1], in [3] and in experiment [5]. In addition, in experiment [2], the Potency is 17.4 µM (active). The Potency result in [4] and in experiment [8] was “inactive” in each case.
`CCCCCCC(=O)OCC`: the compound was called inactive in experiment [1], in [7] and in experiment [5]. For the same compound, the Potency entry in [2], in [4], in experiment [9], in experiment [6] and in experiment [8] was “inactive” throughout. Further, the activity change, positive = activation in experiment [10] was 6.4%.
Regarding `NCCNC(=O)c1ccc(Cl)cn1`, the result in [1], in [7] and in experiment [5] was inactive. Also, the Potency entry in experiment [2], in experiment [4], in experiment [9], in experiment [6] and in [8] was “inactive” throughout. Further, the activity change, positive = activation in [10] is -0.271% [at 42.5 µM].
On to `O=S(=O)(c1cccc2cnccc12)N1CCCNCC1`, for which the result in experiment [1], in [3] and in experiment [5] was inactive. Also, the Potency entry in experiment [2], in [4], in experiment [6] and in experiment [8] was “inactive” in each case. Besides, in [10], the activity change, positive = activation was -26.8% [at 42.5 µM].
With `COc1ccc(N=[N+]([O-])c2ccc(OC)cc2)cc1`, the outcome in [1], in experiment [3], in [7] and in experiment [5] was inactive. Further, the Potency result in experiment [2], in experiment [6] and in [8] was “inactive” throughout.
Consider `COC(=O)CCCC(=O)O`, for which the outcome in experiment [1], in [3] and in [5] was inactive. The Potency entry in [2], in experiment [6] and in experiment [8] was “inactive” throughout.
For `Nc1nc2c(ncn2CCC(CO)CO)c(=O)[nH]1`, the compound was classed as inactive in [1], in experiment [7] and in experiment [5]. The Potency entry in [2], in experiment [4] and in experiment [6] was “inactive” each time. Further, the activity change, positive = activation in [10] is -1.99% [at 42.5 µM].
For `CN(C)C(=O)Nc1ccccc1`, the call in experiment [1], in [7] and in experiment [5] was inactive. Moreover, the Potency entry in experiment [2], in experiment [4], in [6] and in experiment [8] was “inactive” in each case. Also, in [10], the activity change, positive = activation is 3.55%.
Turning to `COc1cc(O)cc(O)c1`, the result in [1], in [3], in experiment [7] and in experiment [5] was inactive. Further, the Potency result in [2], in experiment [6] and in experiment [8] was “inactive” each time.
For the compound `CC(C)(C)C(=O)/C=C/c1ccc(Cl)cc1`, the call in [1], in experiment [7] and in experiment [5] was inactive. The Potency result in experiment [2], in [4], in [9], in [6] and in experiment [8] was “inactive” throughout. Further, in [10], the activity change, positive = activation was 1.54%.
Turning to `CCCCCCOC(=O)CC(CC(=O)OCCCCCC)(OC(=O)CCC)C(=O)OCCCCCC`, the call in experiment [1], in experiment [7] and in experiment [5] was inactive. The Potency entry in experiment [2], in experiment [4] and in experiment [6] was “inactive” throughout. The activity change, positive = activation in experiment [10] was -12.6%.
For `N[C@@H](CS)C(=O)O`, the compound was classed as inactive in experiment [1], in [7] and in experiment [5]. Besides, the Potency result in [2], in experiment [4] and in [6] was “inactive” throughout.
With `COc1ccc(COC=O)cc1`, the outcome in experiment [1], in experiment [3], in experiment [7] and in experiment [5] was inactive. Also, the Potency result in [4], in [6] and in experiment [8] was “inactive” in each case. In addition, the activity change, positive = activation in experiment [10] is -0.945%.
In the case of `COC[C@H](c1ccc(C(F)(F)F)cc1)N1CCN(C2(C)CCN(C(=O)c3c(C)ncnc3C)CC2)C[C@H]1C`, the outcome in [1], in [3], in [7] and in experiment [5] was inactive. Further, the Potency result in [4], in experiment [6] and in [8] was “inactive” in each case. Also, in experiment [10], the activity change, positive = activation is -5.81% [at 42.5 µM].
On to `CCCCC1CCCCC(=O)O1` (stereo unspecified), for which the compound was called inactive in [1], in experiment [3], in [7] and in experiment [5]. Moreover, the Potency result in [4], in experiment [9], in experiment [6] and in experiment [8] was “inactive” each time. Besides, the activity change, positive = activation in [10] was 0.974%.
In the case of `CCOC(=O)[C@H](CCc1ccccc1)N[C@@H](C)C(=O)N1CCC[C@H]1C(=O)O`, the outcome in experiment [1] and in experiment [5] was inactive. Moreover, the Potency result in experiment [2], in experiment [4], in [9], in experiment [6] and in [8] was “inactive” each time. Also, the activity change, positive = activation in experiment [10] is 3.79% [at 42.5 µM].
Consider `CC1CCN(CCCC(=O)c2ccc(F)cc2)CC1`, for which the outcome in experiment [1], in experiment [3], in experiment [7] and in experiment [5] was inactive. The Potency result in [4], in [9], in experiment [6] and in experiment [8] was “inactive” in each case. Moreover, the activity change, positive = activation in [10] is 6.1% [at 42.5 µM].
On to `CC(C)COC(=O)c1ccccc1O`, for which the result in [1], in experiment [3], in [7] and in [5] was inactive. The Potency entry in experiment [4], in experiment [6] and in experiment [8] was “inactive” throughout.

For the origin of these results see PubChem BioAssay (Tox21).
